# Measurements reported in PubChem BioAssay (NCI).
# About 83,000 compounds went through this panel and 20% of them were active in at least one assay; those are over-represented in the sample as a whole.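 Activity criterion: percent growth below 10, measured after cells in 96-well plates were exposed to a single compound concentration for 48 hours.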 Unmarked numbers belong to inactive results. Activity calls are given as the source filed them.
# System: HL-60(TB) leukemia
# Assay: NCI-60 one-dose screen, 48 h (100 = growth as untreated, 0 = no growth, -100 = all killed)
# Settings: 10 µM unless noted
row,SMILES,growth
1,C[C@@H](c1ccc2c(c1)[nH]c1ccc(Cl)cc12)c1nc2ccc(Cl)cc2[nH]1,0.0537% (active)
2,CCCCCCCC/C=C/CCCCCCCC1=NC(C)(C)CN1c1ccccc1,70%
3,CN1Cn2c(ccc2C(F)(F)F)C(=O)CS1(=O)=O,108%
4,C=CC(=O)Nc1cccc(-c2nc(SC)nc(NCCc3ccc(OC)c(OC)c3)c2C#N)c1,25.6%
5,C=C(C)[C@@H]1CC[C@]2(C(N)=O)CC[C@]3(C)[C@H](CC[C@@H]4[C@@]5(C)CC[C@H](OCCC#N)C(C)(C)[C@@H]5CC[C@]43C)[C@@H]12,99.9%
6,COc1ccc(Cn2cc3c(c2-c2ccc(O)cc2)CCc2cnoc2-3)cc1,4.87% (active)
7,Cc1ccc(O)c(NC(=O)c2ccc(CNc3ccnc(C(F)(F)F)c3)cc2)c1,9.24% (active)
8,O=C(c1ccccc1)c1ccc(C2CCCCC2)cc1,101%
9,Cc1ccc(NCCN(C)CC(C)O)c2c(=O)c3ccccc3sc12 (centres undefined),31.3%
10,CC(C)(C)NC/C(=C\c1ccccc1)C(=O)c1ccccc1,1.97% (active)
11,C#CCOc1cccc(Nc2ncnc3cc(NC(=O)CCl)ccc23)c1,-62.2% (active)
12,O=C1NC(=O)C(CSc2ccccc2)(c2ccccc2)N1 (centres undefined),99.9%
13,O=c1c2cc(F)ccc2sc2c(NCCCNCCO)nc3ccc(F)cc3c12,54.6%
14,O=C(CCCC(=O)Nc1ccc(Cn2nnc3cc(Cl)c(Cl)cc32)cc1)Nc1ccc(CN2N=NC3C=C(Cl)C(Cl)=CC32)cc1 (centres undefined),89.7%
15,COc1c(O)cc2c(c1CC=C(C)C)OC(=O)c1c(cc(O)c(CC=C(C)C)c1O)O2,31%
16,COc1cc(CCNc2cnc3cc(N)cc(N)c3n2)cc(OC)c1,27.9%
17,COc1ccc2c(c1)/C(=C/c1c(-c3cc(OC)c(OC)c(OC)c3)nc3sccn13)C(=O)N2,83.4%
18,N#CCCN=Nc1c(O)[nH]c2ccc([N+](=O)[O-])cc12,96.6%
19,CCOC(=O)c1ccc(N(CCC(=O)O)C(C)=O)cc1,117%
20,Clc1ccccc1/C=N\Nc1ccccn1,98.1%

row,SMILES,growth
1,C=C1C(=O)O[C@H]2[C@H]1CC/C(COC(=O)n1ccnc1C)=C\CC[C@@]1(C)O[C@@H]21,83.2%
2,Cc1cc(F)ccc1S(=O)(=O)Nc1cc(-c2c(O)ccc3ccccc23)c(O)c2ccccc12,-10.8% (active)
3,COc1ccc2nc(Cl)c(Cn3nnc(Cc4ccccc4)n3)cc2c1,56.6%
4,Nc1ccn(C2OC(CO)C(O)C2F)c(=O)n1 (centres undefined),105%
5,C=C1C(=O)O[C@H]2[C@H]1CC/C(C=Nc1c(N)cc(C(F)(F)F)cc1C(F)(F)F)=C\CC[C@@]1(C)O[C@@H]21,-24.9% (active)
6,COc1cc2c(cc1OCCCCCCN1CCN(CC(=O)Nc3ccc(Cl)cc3C(=O)c3ccccc3Cl)CC1)N=CC1CCCN1C2=O (centres undefined),-85.8% (active)
7,CCCn1c2cc(OCc3cn(-c4ccc(Cl)cc4)nn3)ccc2c2ccnc(C)c21,-51.4% (active)
8,CCN(CC)CCOc1ccc(Nc2ncc3cc(-c4c(Cl)cccc4Cl)c(=O)n(CCOC)c3n2)cc1,-19.2% (active)
9,c1ccc(CSc2ncccc2-c2nnc(SCCN3CCOCC3)o2)cc1,101%
10,Cn1c(N)c(N=Cc2ccccc2)c(=O)n(C)c1=O,86.1%
11,CN(C)c1ccc(-c2ccc3c(c2)c(-c2ccccc2)nc(=O)n3C)cn1,43.5%
12,O=C(N=c1oc2ccccc2cc1-c1cc2ccccc2[nH]1)c1ccc(Cl)cc1,26.2%
13,Nc1ccc2c(c1)/C(=N/O)c1cc([N+](=O)[O-])ccc1-2,64.1%
14,Cc1cc(C)c(O)c(CNCCCCCCNCc2cc(C)cc(C)c2O)c1,-43% (active)
15,COc1ccc(S(=O)(=O)Nc2cc(Sc3cccc4cccnc34)c(O)c3ccccc23)cc1,-18.8% (active)
16,CCC(CCCN1C(=O)c2ccccc2C1=O)Nc1cc(OC)cc2cccnc12 (centres undefined),86.1%
17,O=C(/C=C/c1ccc(Cl)cc1)c1ccc(Nc2nc(NCCO)nc(N3CCOCC3)n2)cc1,99%
18,CCc1ccc(CNc2ccc(N3CCOCC3)c(C(=O)O)c2)cc1,100%
19,COC(=O)c1cc(N=C2NC(=O)/C(=C/C=C/c3ccccc3)S2)ccc1O,-0.749% (active)
